The values below come from PubChem BioAssay (NCATS).

A number with no mark means an inactive call. Results filed as inconclusive are left out. Active and inactive are the calls of the source. Unless noted, calls follow the shape of the dose curve; as a rule, active = well fitted curve in the direction sought with a large enough effect; inconclusive = small, poorly fitted or top-dose-only effect, or another doubt; inactive = no such curve, though single readings can be large; an effect the other way counts as inactive or inconclusive. Where only a bound is given, the exact number is not on record here.

Assay [1] can be described thus: AP1 Signaling Pathway (AID 357; active = well fitted curve in either direction with a large enough effect, not every such curve was filed as active;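 also: ME-180 reporter cells stimulated with EGF at its EC50 level; % is scaled to controls: 0 for no effect and ±100 for the full control effect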). The conditions noted are these: ME-180 AP-1-bla reporter, EGF-induced, beta-lactamase ratio, 5 h; at 7.69 µM (top of the series) unless noted. Summed up: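 Titration-series screen for positive or negative modulators of EC50 EGF-induced signaling in ME-180 cells carrying an AP-1-driven beta-lactamase reporter. After 5 hours at 37 degrees Celsius, CCF4 460nm/530nm emission ratio gave %Activity; AC50 values derived.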

Assay [2] deals with Cytochrome P450 1A2 (Homo sapiens) (UniProt P05177). Put plainly: p450-cyp1a2 (AID 410; calls by dose curve; also: potency is read from the fitted curve at half-maximal effect;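 as to activity change, negative = inhibition: -100% = full effect of reference inhibitor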). The gist of the method: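 20nM CYP1A2, 100uM Luciferin-ME (=Km), 100mM KPO4; cpd 10 min RT; +NADPH regen, 60 min RT; stop/detect 20 min; luminescence. Normalized to furafylline 57 uM = full inhibition.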
The nature of assay [3]: NFAT Signaling Pathway (AID 444; active = well fitted curve in either direction with a large enough effect, not every such curve was filed as active;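 also: carbachol stimulus at about its EC50 of 1 µM final; % is scaled to controls: 0 for no effect and ±100 for the full control effect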). The conditions noted are these: Jurkat NFAT-bla M1, carbachol, beta-lactamase ratio, 5 h; at 7.69 µM (top of the series) unless noted. The gist of the method: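 Read-out: CCF4 FRET ratio (460 nm/530 nm) after 1 h RT dye loading, used for %activity and AC50 from titration series. Cells: Jurkat NFAT-β-lactamase/M1 line, treated with compound plus 1 uM carbachol for 5 h, 37 °C.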

Assay [4] in a line: Stat Signaling Pathway (AID 446; active = well fitted curve in either direction with a large enough effect, not every such curve was filed as active;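 also: ME-180 cervical cancer cells given 40 pM IL-6 alongside compound; SIE-controlled beta-lactamase reporter measured as 460/530 nm FRET emission ratio; % is scaled to controls: 0 for no effect and ±100 for the full control effect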). The conditions noted are these: ME-180 (cervical carcinoma) SIE beta-lactamase reporter, IL-6 stimulated, 5 h; at 7.69 µM (top of the series) unless noted. The gist of the method:
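FRET read-out (405 nm excitation, 460/530 nm emission) of a beta-lactamase reporter under a STAT-inducible element in ME-180 cervical carcinoma cells. Cells with compound receive 40 pM IL-6 for 5 h. Values are normalised to AC90 stimulation and AC90 JAK-inhibitor controls.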

Assay [5] concerns the target Glucocorticoid receptor (Homo sapiens) (UniProt P04150). Put plainly: GR-GFP Redistribution (AID 450;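 active = compounds whose dose series gives a full or clear partial fitted curve of increased nuclear translocation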; also: potency is read from the fitted curve at half-maximal effect). The conditions noted are these: U2OS GR-GFP nuclear translocation, laser cytometry, 2 h.
Assay [6] has the same target. Put plainly: GR-EFC Redistribution (AID 451; calls by dose curve; also: potency is read from the fitted curve at half-maximal effect). The following applies: CHO-K1 GR-EFC translocation, beta-gal luminescence, 2 h. The gist of the method: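 Translocation of GR-ED fusion to nuclear EA restores b-gal, read by luminescence after 1 h room-temperature detection. Engineered CHO-K1 biosensor cells, 1,000/well, exposed 2 h at 37 C to titrations up to 46 uM final.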

Assay [7] concerns the target 3',5'-cyclic-AMP phosphodiesterase 4B (Homo sapiens) (UniProt Q07343). Put plainly: qHTS Assay for Inhibitors of PDE-IV (AID 607; active = well fitted activation curve with a large enough effect in the main read-out, with a control signal flat, not every such curve was filed as active; also: % of control where 0% means no effect). Summed up:
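Cell-based read-out of cAMP via a modified cyclic nucleotide-gated channel and membrane potential dye (535/590 nm) in HEK293 cells expressing PDE4 endogenously. Compounds tested up to 22.9 uM final; 100 uM RO 20-1724 reference.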

Assay [8] concerns the target Guanine nucleotide-binding protein G(i) subunit alpha-1 (Homo sapiens) (UniProt P63096). Put plainly: qHTS Assay for Inhibitors of RGS12 GoLoco Motif Activity (Green Fluorophore) (AID 879).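 Also: 0% = labeled peptide with Gαi1 and full inhibition = labeled peptide alone without protein; negative values mean loss of peptide binding seen as reduced polarization.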 The gist of the method:
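A drop in FITC polarization marked displacement of the FITC-tagged RGS12 GoLoco peptide (10 nM) from Gαi1 (50 nM). Compounds were incubated 10 min at room temperature in Tris pH 7.5 buffer containing 150 mM NaCl, 0.1 mM GDP and 0.05% NP40; unlabeled peptide titration served as control.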
In general terms: qHTS replaces the single test concentration by a dilution series.

Assay [9] concerns the target Cytochrome P450 3A4 (Homo sapiens) (UniProt P08684). Nature of the assay: qHTS Assay for Activators of Cytochrome P450 3A4 (AID 885). Also: nearly all actives have a fitted effect of over 65% in size. The gist of the method: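 Luminescent readout of luciferin formed from 25 uM Luciferin-PPXE (KM level) by 20 nM CYP3A4 in 200 mM KPO4, with 60 min NADPH-driven reaction at room temperature after 10 min compound exposure. Ketoconazole (57 uM) defined 100% inhibition.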

Assay [10] has as its target Muscarinic acetylcholine receptor M1 (Rattus norvegicus) (UniProt P08482). Put plainly: qHTS Assay for Antagonists of Acetylcholine Muscarinic M1 Receptor: Measurement of IP-One Response (AID 944). Also: nearly all actives have a fitted effect of over 75% in size. The gist of the method: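 Read-out: HTRF competition between d2-IP1 and Eu-cryptate anti-IP1 antibody, emission 620 and 665 nm. Stimulus was carbachol, EC80 (200 nM), for 30 min in M1-CHO cells (rat receptor), after 10 min compound pre-treatment.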

For assay [11], the target named is Pyruvate kinase (Leishmania mexicana) (UniProt Q27686). Nature of the assay: qHTS Validation Assay for Inhibitors of Leishmania Mexicana Pyruvate Kinase (AID 945).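 Also: 0% = DMSO only neutral control wells.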 Summed up: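 Compounds are tested as eight-point concentration series. Reactions contain 0.2 nM LmPYK E451W, 0.5 mM PEP, 0.1 mM ADP, 7 mM MgCl2 and 50 mM KCl at pH 7.2, run 1 h at room temperature, then read by PKLight luminescence.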

Assay [12] concerns the target Pyruvate kinase PKM (Homo sapiens) (UniProt P14618). Put plainly: qHTS Assay for Activators of Human Muscle Pyruvate Kinase (AID 954; active = well fitted curve in the direction sought with a large enough effect, not every such curve was filed as active;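 also: 0% = uninhibited enzyme and -100% = no enzyme or full thiadiazolimine inhibition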). The gist of the method:
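ATP production by PKM2 detected via luciferase luminescence after 1 h room-temperature reaction (0.1 nM enzyme, PEP at Km 0.5 mM, ADP 0.1 mM, pH 7.2 imidazole buffer). Inhibition scaled to no-enzyme control; activation referenced to 0.3 nM enzyme wells.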

In assay [13] the target is Alpha-galactosidase A (Homo sapiens) (UniProt P06280). Nature of the assay: Counterscreen for Glucocerebrosidase Inhibitors: qHTS Assay for Human alpha-Galactosidase at pH 4.5 (AID 992). Also: 0% is about no effect. The gist of the method: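 Fluorogenic 1536-well qHTS at pH 4.5 (citrate, Tween-20): 2 nM enzyme, 80 uM 4-MU-alpha-galactoside, 20 min room temperature, NaOH/glycine stop. Titration 0.7 nM to 77 uM, data normalized to no-enzyme and full-activity controls, Hill-fitted AC50.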
In general terms: The purpose of a counterscreen is to sort out artefacts and off-target activity.

Assay [14] concerns the target alpha-glucosidase (Oryza sativa, rice) (UniProt Q653V4). Nature of the assay: Counterscreen for Glucocerebrosidase Inhibitors: qHTS Assay for Rice alpha-Glucosidase at pH 5.0 (AID 997).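 Also: 0% = full activity with enzyme and -100% = basal without enzyme.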 The gist of the method: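 Endpoint fluorogenic assay at pH 5.0: compounds (0.7 nM to 77 uM) titrated against 4 nM rice enzyme and 400 uM 4-MU-alpha-glucoside for 20 min at room temperature; NaOH/glycine stop, read ex 365/em 440 nm, Hill-fitted AC50.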

Assay [15] can be described thus: qHTS Assay for Identification of Small Molecule Antagonists for NFkB Signaling Pathway (AID 895; active = well fitted inhibition curve with a large enough effect in the signal ratio, with a control signal flat, not every such curve was filed as active; the % refers to the signal ratio; also: % is scaled to controls: 0 for no effect and ±100 for the full control effect). Summed up:
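Beta-lactamase reporter read-out (460 and 530 nm emission ratio, 405 nm excitation, 2 hrs substrate loading RT) after 5 hr stimulation with 10 pM TNF alpha in compound-treated NFkB-bla ME-180 cells in low-serum medium.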

Assay [16] in a line: qHTS Assay for Identification of Small Molecule Agonists for Thrombopoietin (TPO) Signaling Pathway (AID 917). Also: % is scaled to controls: 0 for no effect and ±100 for the full control effect. Summed up:
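Ba/F3 (mouse) + hTPO receptor + GpIIb-promoter luciferase; IL-3 withdrawn overnight; compound + 26 pM TPO (EC50), 24 hrs, 37 C, 5% CO2; Steadylite luminescence, 10 min RT.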

The target in assay [17] is Mitogen-activated protein kinase 10 (Mus musculus) (UniProt Q61831). Nature of the assay: JNK3 AlphaScreen Assay (AID 530; active = well fitted curve in either direction with a large enough effect, not every such curve was filed as active). The gist of the method:
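Kinase buffer: 20 mM Tris-HCl pH 7.6, 10 mM MgCl2, 1 mM DTT, 0.1 mM Na3VO4, 0.01% Tween-20; ATP 10 uM. Substrate biotin-GST-cJun(1-79), enzyme from activated HepG2 lysates. Detection by Ser73 phospho-antibody AlphaScreen.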
Background: Bead proximity is the source of the signal in Alpha formats.

Chain of Cytochrome P450 1A2 (Homo sapiens) (P05177 whole entry, looked up): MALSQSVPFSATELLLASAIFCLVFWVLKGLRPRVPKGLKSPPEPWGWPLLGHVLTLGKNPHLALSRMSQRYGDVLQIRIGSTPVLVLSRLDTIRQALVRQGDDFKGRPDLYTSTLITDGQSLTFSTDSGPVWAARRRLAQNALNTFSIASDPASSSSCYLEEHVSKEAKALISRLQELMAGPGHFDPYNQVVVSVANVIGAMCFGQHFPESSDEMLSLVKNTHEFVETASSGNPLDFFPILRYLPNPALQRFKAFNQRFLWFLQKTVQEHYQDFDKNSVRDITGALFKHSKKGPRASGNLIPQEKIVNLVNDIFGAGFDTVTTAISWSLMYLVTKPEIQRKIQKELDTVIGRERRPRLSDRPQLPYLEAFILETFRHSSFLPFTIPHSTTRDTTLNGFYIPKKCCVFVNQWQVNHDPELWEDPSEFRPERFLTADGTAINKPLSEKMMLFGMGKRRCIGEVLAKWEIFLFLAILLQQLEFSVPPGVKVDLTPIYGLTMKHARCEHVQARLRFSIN
Chain of Guanine nucleotide-binding protein G(i) subunit alpha-1 (Homo sapiens) (P63096 whole entry, looked up): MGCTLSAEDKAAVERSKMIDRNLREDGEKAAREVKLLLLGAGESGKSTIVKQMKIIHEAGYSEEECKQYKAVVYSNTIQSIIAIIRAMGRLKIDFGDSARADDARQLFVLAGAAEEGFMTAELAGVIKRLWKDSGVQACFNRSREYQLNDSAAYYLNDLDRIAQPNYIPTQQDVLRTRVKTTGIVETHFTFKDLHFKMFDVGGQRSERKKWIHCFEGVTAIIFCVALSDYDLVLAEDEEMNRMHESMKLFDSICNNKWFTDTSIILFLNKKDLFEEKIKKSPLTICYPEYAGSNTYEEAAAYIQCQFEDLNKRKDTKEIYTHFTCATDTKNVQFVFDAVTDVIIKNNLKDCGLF
Chain of Glucocorticoid receptor (Homo sapiens) (P04150 whole entry, looked up, the tested form may be a part): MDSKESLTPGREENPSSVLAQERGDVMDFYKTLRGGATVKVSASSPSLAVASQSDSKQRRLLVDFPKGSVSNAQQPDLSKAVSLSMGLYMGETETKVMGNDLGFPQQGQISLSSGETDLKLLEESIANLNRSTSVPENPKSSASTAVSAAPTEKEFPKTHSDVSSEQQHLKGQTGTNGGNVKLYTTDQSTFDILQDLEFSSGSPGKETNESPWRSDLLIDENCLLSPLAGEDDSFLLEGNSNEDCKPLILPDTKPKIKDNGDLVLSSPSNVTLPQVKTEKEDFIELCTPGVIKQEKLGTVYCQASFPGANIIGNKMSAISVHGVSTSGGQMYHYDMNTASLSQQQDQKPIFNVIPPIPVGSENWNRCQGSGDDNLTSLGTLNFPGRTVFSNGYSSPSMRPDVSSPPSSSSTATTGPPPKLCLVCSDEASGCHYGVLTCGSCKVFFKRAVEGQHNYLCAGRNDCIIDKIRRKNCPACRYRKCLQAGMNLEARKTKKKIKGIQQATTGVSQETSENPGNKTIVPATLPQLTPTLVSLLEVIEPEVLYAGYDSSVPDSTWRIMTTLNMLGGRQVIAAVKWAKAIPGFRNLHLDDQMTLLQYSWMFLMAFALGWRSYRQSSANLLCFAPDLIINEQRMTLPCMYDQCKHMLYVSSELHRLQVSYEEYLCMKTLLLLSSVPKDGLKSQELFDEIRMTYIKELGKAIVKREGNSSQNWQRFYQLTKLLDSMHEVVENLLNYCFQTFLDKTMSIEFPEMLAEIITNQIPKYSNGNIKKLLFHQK
Chain of Pyruvate kinase (Leishmania mexicana) (Q27686 2-499 E452W): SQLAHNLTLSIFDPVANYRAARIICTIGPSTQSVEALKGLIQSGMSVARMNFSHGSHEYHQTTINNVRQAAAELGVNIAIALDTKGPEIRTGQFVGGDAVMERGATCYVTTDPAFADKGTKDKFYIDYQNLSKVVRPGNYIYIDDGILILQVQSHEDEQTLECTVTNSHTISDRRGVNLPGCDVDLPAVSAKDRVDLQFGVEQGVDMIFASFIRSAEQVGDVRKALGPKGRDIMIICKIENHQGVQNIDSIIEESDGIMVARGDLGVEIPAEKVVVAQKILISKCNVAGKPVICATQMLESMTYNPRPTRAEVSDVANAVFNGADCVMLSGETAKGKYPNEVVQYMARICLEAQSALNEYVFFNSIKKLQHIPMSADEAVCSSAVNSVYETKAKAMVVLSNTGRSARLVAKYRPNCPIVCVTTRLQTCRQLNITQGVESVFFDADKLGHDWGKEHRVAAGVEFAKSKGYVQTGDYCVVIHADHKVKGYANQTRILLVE
Chain of Muscarinic acetylcholine receptor M1 (Rattus norvegicus) (P08482 whole entry, looked up): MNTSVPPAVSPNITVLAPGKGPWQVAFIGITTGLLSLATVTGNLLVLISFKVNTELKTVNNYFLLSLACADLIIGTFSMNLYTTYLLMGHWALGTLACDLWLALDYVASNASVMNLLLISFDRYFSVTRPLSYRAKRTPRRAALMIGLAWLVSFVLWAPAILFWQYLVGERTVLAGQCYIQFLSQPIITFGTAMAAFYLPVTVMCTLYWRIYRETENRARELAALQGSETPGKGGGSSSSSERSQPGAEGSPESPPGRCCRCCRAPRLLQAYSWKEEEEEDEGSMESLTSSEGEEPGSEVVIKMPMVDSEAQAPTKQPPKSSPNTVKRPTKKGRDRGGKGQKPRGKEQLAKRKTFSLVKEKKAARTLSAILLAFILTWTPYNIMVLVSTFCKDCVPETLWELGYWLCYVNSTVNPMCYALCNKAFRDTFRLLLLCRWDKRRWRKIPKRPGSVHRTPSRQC
Chain of Pyruvate kinase PKM (Homo sapiens) (P14618 whole entry, looked up): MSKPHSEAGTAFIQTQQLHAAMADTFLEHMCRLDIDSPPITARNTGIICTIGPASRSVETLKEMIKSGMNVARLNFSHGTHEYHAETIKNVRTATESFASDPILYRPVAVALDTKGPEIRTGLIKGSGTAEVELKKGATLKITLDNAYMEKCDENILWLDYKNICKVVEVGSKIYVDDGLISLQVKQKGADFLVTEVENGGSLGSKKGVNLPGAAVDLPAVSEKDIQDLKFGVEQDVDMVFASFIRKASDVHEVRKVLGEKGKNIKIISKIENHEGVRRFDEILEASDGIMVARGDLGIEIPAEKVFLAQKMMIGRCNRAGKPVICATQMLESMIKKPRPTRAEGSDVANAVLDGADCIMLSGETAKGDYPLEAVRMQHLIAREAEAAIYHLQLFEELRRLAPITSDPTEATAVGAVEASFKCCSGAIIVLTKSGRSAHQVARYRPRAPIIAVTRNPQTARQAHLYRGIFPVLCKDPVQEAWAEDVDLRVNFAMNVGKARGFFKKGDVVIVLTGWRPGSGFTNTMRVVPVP
Chain of Alpha-galactosidase A (Homo sapiens) (P06280 whole entry, looked up): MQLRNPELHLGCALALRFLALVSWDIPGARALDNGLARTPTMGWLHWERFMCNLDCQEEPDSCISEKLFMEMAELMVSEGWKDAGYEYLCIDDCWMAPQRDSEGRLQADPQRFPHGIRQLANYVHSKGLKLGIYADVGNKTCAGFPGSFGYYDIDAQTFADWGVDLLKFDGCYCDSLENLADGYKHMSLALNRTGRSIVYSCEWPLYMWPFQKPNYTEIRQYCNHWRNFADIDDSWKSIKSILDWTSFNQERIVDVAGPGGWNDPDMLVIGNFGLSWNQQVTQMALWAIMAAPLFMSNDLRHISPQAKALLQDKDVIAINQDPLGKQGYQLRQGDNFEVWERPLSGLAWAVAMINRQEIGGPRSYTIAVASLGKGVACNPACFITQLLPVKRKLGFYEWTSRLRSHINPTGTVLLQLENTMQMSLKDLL
Chain of 3',5'-cyclic-AMP phosphodiesterase 4B (Homo sapiens) (Q07343 whole entry, looked up): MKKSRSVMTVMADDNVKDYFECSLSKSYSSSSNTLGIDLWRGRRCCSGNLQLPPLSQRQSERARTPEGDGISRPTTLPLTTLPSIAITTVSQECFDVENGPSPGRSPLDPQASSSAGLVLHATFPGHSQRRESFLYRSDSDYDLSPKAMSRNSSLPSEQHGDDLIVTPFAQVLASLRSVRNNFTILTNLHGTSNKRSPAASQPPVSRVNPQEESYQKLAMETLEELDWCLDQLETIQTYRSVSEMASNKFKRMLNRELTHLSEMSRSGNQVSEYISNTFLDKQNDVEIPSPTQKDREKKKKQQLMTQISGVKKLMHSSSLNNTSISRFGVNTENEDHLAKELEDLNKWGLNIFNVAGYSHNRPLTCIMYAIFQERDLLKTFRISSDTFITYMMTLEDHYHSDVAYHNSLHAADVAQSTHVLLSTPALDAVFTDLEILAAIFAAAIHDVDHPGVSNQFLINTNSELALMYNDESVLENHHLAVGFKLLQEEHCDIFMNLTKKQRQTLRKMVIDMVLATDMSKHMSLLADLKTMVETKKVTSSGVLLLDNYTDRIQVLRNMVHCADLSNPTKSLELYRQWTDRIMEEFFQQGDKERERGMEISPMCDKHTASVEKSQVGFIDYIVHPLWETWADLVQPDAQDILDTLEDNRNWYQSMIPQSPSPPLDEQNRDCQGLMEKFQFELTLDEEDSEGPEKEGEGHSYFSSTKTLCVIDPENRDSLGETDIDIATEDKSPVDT
Chain of Cytochrome P450 3A4 (Homo sapiens) (P08684 whole entry, looked up): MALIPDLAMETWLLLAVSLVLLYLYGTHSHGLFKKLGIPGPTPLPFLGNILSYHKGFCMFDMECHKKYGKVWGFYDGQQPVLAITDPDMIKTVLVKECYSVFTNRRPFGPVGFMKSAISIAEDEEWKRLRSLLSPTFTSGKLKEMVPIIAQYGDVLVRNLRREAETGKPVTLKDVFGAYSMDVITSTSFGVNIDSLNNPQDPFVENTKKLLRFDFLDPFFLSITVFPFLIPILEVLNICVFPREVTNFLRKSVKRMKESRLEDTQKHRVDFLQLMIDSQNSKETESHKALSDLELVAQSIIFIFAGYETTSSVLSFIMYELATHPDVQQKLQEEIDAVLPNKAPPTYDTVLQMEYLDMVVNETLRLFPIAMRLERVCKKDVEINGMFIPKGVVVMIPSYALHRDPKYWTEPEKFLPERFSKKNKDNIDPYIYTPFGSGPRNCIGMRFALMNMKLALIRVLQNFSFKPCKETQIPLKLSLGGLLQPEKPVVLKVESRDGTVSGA

As for `O=c1ccn([C@@H]2O[C@@H](COP(=O)(O)OP(=O)(O)O)[C@H](O)[C@@H]2O)c(=O)[nH]1`, the activity change, negative = inhibition in [1] was 4.38% [at 38 µM]; in assay [3] it was -1.51% [at 38 µM]. Besides, the Potency result in [2], in assay [7], in assay [9], in assay [10] and in assay [14] was “inactive” each time. Also, in assay [4], the activity, negative = inhibition is 11.6% [at 38 µM]. Also, the Potency in [5] and in assay [6] was greater than 46 µM in each case. In addition, the molecule was classed as inactive in assay [8], in assay [11], in [12] and in assay [13].

With `CC(C)(C)c1onc(OCP(=O)(O)O)c1C[C@@H](N)C(=O)O`, the activity change, negative = inhibition in assay [1] was -0.711% [at 38 µM]; in [3], 8.86% [at 38 µM]. Moreover, the Potency entry in assay [2], in assay [7], in assay [15] and in assay [10] was “inactive” throughout. In assay [4], the activity, negative = inhibition was -10.4% [at 38 µM]. Moreover, the Potency in assay [5] and in [6] was greater than 46 µM each time. In addition, the call in assay [8], in [16], in assay [11], in assay [12] and in assay [13] was inactive.

Regarding `C[C@H]1C[C@@H]2[C@H]3CCC4=CC(=O)C=C[C@@]4(C)[C@@]3(Cl)[C@@H](O)C[C@]2(C)[C@]1(OC(=O)c1ccco1)C(=O)CCl`, the results for the activity change, negative = inhibition in assay [1] and in assay [3] were -22% [at 17.2 µM] and -27.1% [at 17.2 µM], respectively. Further, the Potency in [2] was 5.01 µM (active). For the same molecule, the activity, negative = inhibition in [4] is -1.49% [at 17.2 µM]. Moreover, the Potency entry in [17] and in [7] was “inactive” each time.

Take `C=C/C(C)=C/[C@]1(C)SC(=O)C(C)=C1O`: the figures for the activity change, negative = inhibition in assay [1] and in assay [3] were -3.15% [at 38 µM] and 11.1% [at 38 µM], respectively. Besides, the Potency result in [2], in assay [7], in assay [15], in assay [10] and in [14] was “inactive” in each case. Further, the activity, negative = inhibition in assay [4] is -7.1% [at 38 µM]. Further, in [5], the Potency was greater than 46 µM. For the same molecule, the molecule was called inactive in assay [8], in [12] and in assay [13].

For `[N-]=[N+]=Nc1ccc(C(=O)CSC[C@@H](NC(=O)CC[C@@H](N)C(=O)O)C(=O)NCC(=O)O)cc1`, the activity change, negative = inhibition is -0.0447% [at 38 µM] in assay [1] and -3.2% [at 38 µM] in assay [3]. The Potency entry in assay [2], in assay [7], in assay [15], in [10] and in assay [14] was “inactive” throughout. Also, in assay [4], the activity, negative = inhibition is 10.6% [at 38 µM]. Further, the Potency in assay [5] and in assay [6] was greater than 46 µM in each case. Besides, the molecule was called inactive in assay [8], in assay [11], in [12] and in assay [13].
